The list is not random: actives were taken first. Their share in the collection is about 8.7%.
Smad3 FoxH1 inh – blocks human Smad3 binding to FoxH1 peptide; inhibition, % at 25 µM; P84022; AID 630; TR-FRET Smad3/Dy647-FoxH1 peptide binding, europium anti-His; 88,000 tested, 0.29% active;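 active = compounds that reduce the energy-transfer binding signal between the protein and its labelled peptide by more than half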;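 also: 0% = Smad3 plus labelled peptide maximal FRET and 100% = peptide-only background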
PostGolgi yeast – growth inhibition of a yeast mutant, post-Golgi transport screen. post-Golgi transport phenotypic cell assay. 98,000 tested, 0.9% active. AID 739. inhibition, % at 10 µM;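 also: yeast cells grown in 1536-well plates; yeast grown about 18 h at 30C before absorbance read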
Cav3 T inh – inhibitors of human Cav3.2 T-type calcium channel; 100,000 tested, 4% active; Cav3.2-expressing cells, Fluo-4 calcium fluorescence FDSS; active compounds read low; O95180; B-score at 10 µM;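 active = single-dose well whose peak fluorescence ratio is a statistical outlier from its plate by either plate-standardised score or position-corrected B-score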
PostGolgi ctrl – inhibits growth of the yeast control strain. AID 738. 98,000 tested, 5% active. inhibition, % at 10 µM. efflux-deficient yeast background strain, growth absorbance A615, 16 h
TNAP act mid DEA – activators of human TNAP at intermediate phosphate acceptor | activation factor at 20 µM | AID 813 | 64,000 tested, under 10 active | P05186 | purified TNAP, CDP-star luminescence, 100 mM DEA, 30 min; active compounds read high; scale: 0 levamisole-inhibited, 1 vehicle-only enzyme;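 active = activation factor of at least 2 at 20 µM, relative to controls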
hDAT+cocaine – human DAT dopamine uptake with cocaine, either direction. B-score at 10 µM. 110,000 tested, 1.3% active. LLC-PK1 hDAT cells, [14C]-dopamine uptake with cocaine IC80; actives deviate in either direction. AID 449768;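 active = Z score or B-score, a plate-position-corrected score, falls beyond the plate's 99.7% confidence bounds, in either direction; inactive = both scores lie inside the 99.7% bounds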;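 also: scored against the spread of the other compound wells on the same plate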
Target sequence (Q01959 whole entry, looked up): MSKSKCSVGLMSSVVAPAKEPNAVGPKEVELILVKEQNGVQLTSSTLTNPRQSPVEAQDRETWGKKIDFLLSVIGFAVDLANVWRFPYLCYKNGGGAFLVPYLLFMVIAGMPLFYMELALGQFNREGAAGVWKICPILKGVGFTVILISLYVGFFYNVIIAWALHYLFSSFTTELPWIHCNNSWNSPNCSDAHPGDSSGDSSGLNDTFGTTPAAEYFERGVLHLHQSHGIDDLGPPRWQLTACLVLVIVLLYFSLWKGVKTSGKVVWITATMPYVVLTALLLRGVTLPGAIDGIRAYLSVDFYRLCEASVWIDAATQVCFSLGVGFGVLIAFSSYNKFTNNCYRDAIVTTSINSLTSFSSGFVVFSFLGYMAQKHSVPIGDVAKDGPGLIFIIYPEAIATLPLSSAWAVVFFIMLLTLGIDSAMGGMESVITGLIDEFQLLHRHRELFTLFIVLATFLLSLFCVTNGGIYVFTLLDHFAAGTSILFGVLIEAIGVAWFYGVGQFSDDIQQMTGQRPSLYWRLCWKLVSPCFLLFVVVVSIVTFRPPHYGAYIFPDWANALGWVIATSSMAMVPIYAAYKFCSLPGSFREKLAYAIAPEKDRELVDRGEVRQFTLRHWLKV
An asterisk follows results filed as active; nt = no result given. Rule as the data show it, unless noted: active = inhibition above about 30%; inactive = the rest.

SMILES | Smad3 FoxH1 inh | PostGolgi yeast | Cav3 T inh | PostGolgi ctrl | TNAP act mid DEA | hDAT+cocaine
COc1ccc(-c2cnc(SCC(=O)Nc3nc(C(C)(C)C)cs3)n2Cc2ccco2)cc1 | -9 | nt | -5.7* | nt | nt | 0.26
N[C@@H](Cc1nn[nH]n1)C(=O)O | 4 | nt | nt | nt | nt | nt
CC(C)(C)n1nnnc1CN1CCN(C(c2ccccc2)c2ccccc2)CC1 | -1 | nt | -5.4* | nt | nt | 1.7
CCCSC1=C(C#N)C(c2cccs2)C(C(=O)Nc2ccccc2)=C(C)N1 (configuration not stated) | 8 | nt | -2.7* | nt | nt | -1.3
Cc1cc(NC(=O)CCOc2ccccc2)no1 | 16 | nt | -1.1 | nt | 0.9 | 0.0087
CC1=C(C(=O)Nc2ccccc2)C(c2ccc(C(C)C)cc2)N2C(=O)CSC2=N1 (configuration not stated) | nt | -5 | -1.7 | 8 | nt | -0.88
CCc1nc(C)cn1S(=O)(=O)c1cc(C)c(OC)cc1C | -4 | -2 | -3.8* | 0 | 0.9 | -1.6
O=C(CCn1[nH]c(=O)c2ccccc2c1=O)OC1CCCCC1 | -2 | -1 | -0.11 | 5 | 0.9 | -0.11
O=c1c2ccccc2sc2nc(C3CCCCC3)n(Cc3ccco3)c(=O)c12 | -5 | 47* | nt | 50* | 0.8 | nt
COc1cccc(C(=O)Nc2ccc(Cl)c(C(F)(F)F)c2)c1 | nt | 1 | -5.1* | 22 | nt | 0.37
Cc1ccc(C2c3c(-c4ccccc4O)n[nH]c3C(=O)N2Cc2ccncc2)cc1 (configuration not stated) | -4 | -6 | 0.78 | -2 | 1 | -0.89
O=C(CCSc1nnc2scc(-c3ccccc3)n12)NCc1ccc2c(c1)OCO2 | 8 | 8 | 1.2 | -2 | 1 | 0.58
O=C(CN1CCCN(Cc2ccc(F)cc2Cl)C1=O)NC1CCCCCC1 | -1 | -6 | -4 | 14 | nt | -0.19
O=C(Nc1ccc(NC(=O)c2ccc(S(=O)(=O)c3ccccc3)cc2)cc1)c1ccccc1 | nt | 4 | nt | -2 | nt | nt
O=C(CCSc1nnc(-c2ccco2)o1)Nc1ccc(Cl)cc1 | -8 | 6 | -1.6 | 4 | 1.1 | -1.4
COc1ccc(CC(=O)NCc2ccc3c(c2)OCO3)cc1 | 2 | 16 | -0.67 | 5 | nt | -0.33
COc1ccc(NC(=O)N(C2CCCCC2)C2CCN(C(C)C)CC2)c(OC)c1 | 6 | 12 | -0.019 | 3 | 0.9 | -1.5
COc1cccc(CNn2c(-c3cccc(C)c3)nc3ccccc3c2=O)c1O | 6 | -1 | -0.49 | 47* | 1 | 1.7
CCn1c(O)c(C=NC2CCCC2)sc1=S | 13 | 11 | 0.51 | 10 | nt | 1.1
NC(=O)CSc1nc2scc(-c3ccco3)c2c(=O)n1-c1ccccc1 | 2 | -15 | 0.45 | -5 | 0.9 | 0.37
C=C(C)C1Cc2c(C)nn(-c3cccc4ccccc34)c2C1 (configuration not stated) | 2 | 10 | -1.9 | 40* | nt | 1.1
C[C@@]12CC[C@@H]3[C@H](CCC4=CC(=O)CC[C@]43C)[C@H]1CC[C@H]2C(=O)Cn1cnc2c(=S)nc[nH]c21 | 12 | nt | nt | nt | nt | nt
O=C1NCCCc2nonc21 | 8 | -1 | -0.46 | 6 | 0.9 | 0.73
OCCN1CCN(Cc2cccc(Oc3ccc(Cl)cc3)c2)CC1 | 2 | 4 | -0.075 | 44* | 0.9 | 0.74
O=C(c1ccco1)N(Cc1ccc([N+](=O)[O-])cc1)c1ccc(Cl)cc1 | nt | -1 | -6.9* | 40* | nt | 0.56
SMILES | Smad3 FoxH1 inh | PostGolgi yeast | Cav3 T inh | PostGolgi ctrl | TNAP act mid DEA | hDAT+cocaine
Cc1sc(CO)c(Sc2ccccc2)c1C(=O)O | -9 | 1 | nt | 34* | 0.8 | nt
Cc1ncc(S(=O)(=O)c2ccc(Cl)cc2)c(-c2ccccc2)n1 | 6 | 3 | -2.3 | 12 | nt | 0.00061
Cc1ccc(NC(=O)NC2CCCN2S(=O)(=O)c2ccc(Cl)cc2)cc1 (configuration not stated) | 7 | -8 | -1.6 | 33* | nt | 0.34
COc1ccc(NC(=O)CCOc2ccccc2)cc1 | 3 | -5 | -0.11 | 3 | nt | 0.44
Cc1ccc(-c2noc(CN(C(=O)C(c3ccccc3)c3ccccc3)C(C)C)n2)cc1 | 2 | -2 | -8.5* | 12 | nt | 0.023
Cc1cccc(N2CCN(C(=O)c3ccc4nc(-c5ccco5)c(-c5ccco5)nc4c3)CC2C)c1 (configuration not stated) | -3 | 2 | -6.5* | 6 | nt | 0.99
O=C(Nc1ccccc1)c1cnc(-c2ccccc2)nc1-c1ccccc1 | nt | 1 | -0.043 | 11 | nt | 0.077
Cc1cc2nc(CCN(C(=S)NCC(C)C)C3CCCC3)[nH]c2cc1C | nt | -6 | -4.3* | 11 | nt | 2.7*
COc1ccc(-c2cc(C(=O)OCC(=O)N(C)C)c3ccccc3n2)cc1 | 4 | -23 | 0.12 | 9 | 1 | 0.37
CCOC(=O)C1CCCN(C(=O)c2ccccc2SCCOC)C1 (configuration not stated) | 1 | -3 | 1.1 | 9 | 0.9 | -0.22
O=C(c1cc(-c2ccc(Cl)cc2Cl)on1)N1CCOCC1 | 10 | -8 | -0.14 | 1 | 0.9 | 0.54
COc1cccc(Nc2nc(NCC3CCCO3)c3ccccc3n2)c1 (configuration not stated) | 4 | -5 | -5.7* | 8 | nt | 0.084
COC(=O)c1cn(NC(=O)c2cc(OC)c(OC)c(OC)c2)c(=O)c2ccccc12 | 4 | -9 | 0.75 | 3 | nt | 0.023
Cc1ccc(C(=O)CSc2nc3cc(S(=O)(=O)N4CCOCC4)ccc3o2)cc1 | 17 | -7 | -1.8 | 39* | 0.9 | 0.11
CC(=O)Nc1cccc(NC(=O)CSc2nnc(Cc3cccn3C)n2-c2ccc(C)cc2)c1 | nt | -5 | -3.7 | 8 | 1 | -0.39
CCOc1ccc(NC(=O)c2cccc3c2C(=O)N(CCOC)C3)cc1 | -9 | 3 | 0.042 | 31* | nt | -0.0044
CCn1c(=N)n(CC(=O)C(C)(C)C)c2ccccc21 | -2 | -5 | 0.44 | 13 | nt | 0.45
O=S(=O)(Nc1cccc(CCc2ccccn2)c1)c1ccc2ccccc2c1 | nt | 6 | -4.4* | 32* | nt | 2.3
CCOC(=O)C1=C(O)/C(=C/c2cn(CC(=O)N3CCCC3)c3ccccc23)SC1=Nc1ccccc1 | 0 | nt | 0.52 | nt | nt | -8.3*
c1cc2c(nn1)CCc1nonc1-2 | -8 | 4 | 0.41 | 1 | 0.9 | -0.23
CCOC(=O)N1CCN(CC(O)COCCC23CC4CC(CC(C4)C2)C3)CC1 (configuration not stated) | -1 | 4 | -1.8 | 31* | nt | 0.0038
CCOC(=O)c1c(C)oc2cc(Br)c(O)c(Br)c12 | -1 | -7 | -2.1 | 52* | 1 | 0.36
O=C(CSc1nnc(CNC(=O)c2c(F)cccc2Cl)o1)c1ccccc1 | 16 | 0 | 0.17 | 4 | 1 | 1.3

From PubChem BioAssay
